# MCF10A rerep: DNA re-replication induction in MCF 10a cells. MCF 10A DNA re-replication, Hoechst nuclear intensity, 48 h. Potency, µM (titrated, usually from 46.1 µM), without a hit: at the highest dose activity, positive = re-replication, hits mostly activators. 2.9% of 350,000 active; also: potency is read from the fitted curve at half-maximal effect; % of control where 0% means no effect; nearly all actives have a fitted effect of over 50% in size
# ATXN viability: cell viability loss in ATXN counter-screen; 0.49% of 400,000 active; Potency, µM (highest dose often 56.7 µM), usual class: cytotoxic; S2 cells (HEK-293 line with an ATXN2-luciferase reporter) viability, CellTiter-Fluor protease fluorescence, 24 h; also: potency is read from the fitted curve at half-maximal effect; nearly all actives have a fitted effect of over 40% in size
# ATXN2 expr inh: inhibitors of ATXN2 expression. HEK-293 ATXN2-luciferase reporter, luminescence, 24 h. Potency, µM (highest dose often 57 µM), for inactives: top-dose activity change, negative = inhibition, usual class: inhibitors. 0.72% of 360,000 active. AID 1745845; also: potency is read from the fitted curve at half-maximal effect; % is scaled to controls: 0 for no effect and ±100 for the full control effect; nearly all actives have a fitted effect of over 55% in size
#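 ATXN2-luciferase reporter cells (luciferase flanked by upstream and downstream ATXN2 gene portions) were treated 24 h at 37 °C with compounds at up to 57 uM. SteadyGlo luminescence gave expression; GF-AFC fluorescence gave viability.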
# SW480 rerep: DNA re-replication induction in SW480 cells; SW480 DNA re-replication, Hoechst DNA content imaging, 48 h; Potency, µM (series often up to 46.1 µM), for inactives: top-dose re-replication activation, actives largely listed as activators; 1.8% of 340,000 active; AID 624297; also: potency is read from the fitted curve at half-maximal effect; % of control where 0% means no effect; nearly all actives have a fitted effect of over 55% in size
#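 Image-based DNA-content assay: after two days of treatment, nuclei were labelled with the DNA dye Hoechst and imaged, and hits were compounds raising the count of nuclei showing high fluorescence intensity.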
# IL1B secr inh: inhibitors of inflammasome signaling (IL-1 beta secretion). activity change, % at 57.5 µM. 4.7% of 360,000 active. AID 743279. THP-1 LPS/ATP IL-1B secretion, AlphaLISA, 16 h; stronger effect = lower value; in the data active = activity change below about -50%; inconclusive = mostly about -30% to -49%; also: % is scaled to controls: 0 for no effect and ±100 for the full control effect
#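 THP-1 cells pretreated 1 hr with compounds (up to 57.5 uM final), then stimulated with LPS (250 ng/mL final) plus ATP (1.25 mM final); secreted IL-1B measured by AlphaLISA after 16 hr, decreased signal indicating inhibition.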
# PINK1 modulator: modulators of PINK1 expression; PINK1 immunofluorescence, high-content cytometry, 24 h; Potency, µM (titrated, usually from 76.6 µM), for the others: top-dose activation (PINK1 increase), hits mostly activators; 0.2% of 410,000 active; AID 624263; active = well fitted activation curve with a large enough effect; inconclusive = small, poorly fitted or top-dose-only effect; cell line not stated here; also: potency is read from the fitted curve at half-maximal effect; % of control where 0% means no effect; nearly all actives have a fitted effect of over 65% in size
#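 A stable cell line was treated with compounds at 5 concentrations for 24 hours, with CCCP as control. PINK1 levels and mitochondrial localization were measured by immunofluorescence with mitochondrial, cell and nuclear markers after fixation, read by laser-scanning cytometry.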
# * marks the source's active call; other numbers are inactive results; i = inactive; ? = inconclusive; nt = no result shown; [ ] = remark or other dose. The list is not random: actives were taken first. Their share in the collection is about 7.1%. Unless noted, calls follow the shape of the dose curve; as a rule, active = well fitted curve in the direction sought with a large enough effect; inconclusive = small, poorly fitted or top-dose-only effect, or another doubt; inactive = no such curve, though single readings can be large; an effect the other way counts as inactive or inconclusive.
SMILES,MCF10A rerep,ATXN viability,ATXN2 expr inh,SW480 rerep,IL1B secr inh,PINK1 modulator
CCOC(=O)c1c(NC(=O)CN2CCCCC2)sc(CN(C)C)c1-c1ccccc1,25.9µM*,?,-29.8%,16.4µM*,-59.8*,2.3%
CCc1c(C)nc2ncnn2c1N1CCC(C(=O)Nc2ccccc2)CC1,0.8%,i,-27.7%,-9.5%,-3.0,12.6µM*
NNc1nccc(Nc2ccccc2C(=O)O)n1,-4.3%,i,-6.7%,-0.9%,-66.5*,2.4%
CC(C)N1CC2=C(OC(N)=C(C#N)C2c2cccnc2)/C(=C/c2cccnc2)C1 (configuration not stated),9.0%,i,-20.5%,-1.9%,0.0,-1.1%
COc1cc(NC(=O)CSc2c3c(nc4ccccc24)CCC3)cc(OC)c1OC,0.4%,i,0.6%,45.6%,-59.6*,1.5%
Cc1ccc(NC(=O)CSC2=C(C#N)C(c3ccco3)C3=C(CC(C)(C)CC3=O)N2)cc1 (configuration not stated),9.5%,i,-31.8%,?,-18.5,1.1%
CC(=O)O[C@H]1[C@H](O)[C@H](Oc2c(O)c(C)c3c4c2[C@@H](C)CC[C@@H]4[C@@H](C)C[C@H]3C=C(C)C)O[C@@H](C)[C@H]1O,?,?,?,-3.8%,-77.4*,-1.2%
COc1ccc(N(C(=O)c2snc(C(N)=O)c2N)C(C(=O)NCc2ccccc2)c2ccc(F)cc2)c(OC)c1 (configuration not stated),?,i,-11.8%,?,?,7.3%
O=C(CNc1cccc2ccccc12)N/N=C/c1ccc([N+](=O)[O-])o1,?,?,?,?,-25.4,18.6%
CCC1OC(=O)C[C@H](O)C(C)[C@@H](O[C@@H]2OC(C)C(O)C(N(C)C)C2O)C(CCN2CC(C)CC(C)C2)CC(C)C(=O)/C=C/C(C)=C\[C@@H]1COC1OC(C)C(O)C(OC)C1OC (some centres not stated),-1.5%,nt,nt,3.9%,nt,nt
O=c1c2c(-c3cccs3)csc2ncn1-c1ccc(Br)cc1,7.5%,i,-4.1%,-3.1%,-20.1,-4.0%
Cc1cc(C)c(NC(=O)Cn2c(=O)n(CCc3ccccc3)c(=O)c3ccccc32)c(C)c1,nt,i,2.5%,nt,nt,0.3%
CCCCCCCN(c1ccccc1)[C@@H]1C[C@H]2CCCC(=O)N3CC[C@@H](C1)[C@@H]23,?,nt,?,6.2%,-108.3*,-1.3%
S=C(NN=C(c1ccccc1)c1ccccn1)N(Cc1ccccn1)Cc1ccccn1,?,nt,0.891µM*,?,-58.5*,-1.5%
CCNC(=O)[C@H]1O[C@@H](n2cnc3c(N)nc(NCCc4ccc(CCC(=O)O)cc4)nc32)[C@H](O)[C@H]1O,nt,nt,-1.4%,nt,nt,nt
CCC(C)NC(=O)c1cc2c(=O)[nH]c3ccc(C)cc3c2s1 (configuration not stated),4.8%,i,-13.9%,-1.0%,-52.5*,8.0%
Cc1ccc(C)c(-n2nnc(-c3nc(-c4ccccc4C)no3)c2C)c1,nt,nt,nt,nt,nt,3.5%
O=C(CCN1C(=O)c2ccccc2Sc2ncccc21)Nc1ccc(F)cc1,nt,nt,nt,nt,nt,-0.6%
Cn1nnnc1Sc1ncnc2scc(-c3cccc(Br)c3)c12,?,14.1µM*,8.91µM*,?,nt,-1.3%
O=C(Nc1ccccc1F)c1nc(S(=O)(=O)Cc2ccccc2F)ncc1Cl,nt,17.8µM*,?,nt,nt,1.2%
O=CN1CCN(C(=O)c2cc3cc(Cl)ccc3[nH]2)CC1,?,i,2.7%,5.17µM*,-7.7,-1.9%
Cc1ccc(-c2c[n+](CC(=O)OCc3ccccc3)c3n2CCC3)cc1,?,i,4.7%,9.2µM*,6.5,-1.3%
Cc1cccc(Nc2nnc(-c3ccc(N4CCOCC4)c([N+](=O)[O-])c3)c3ccccc23)c1,16.8%,?,?,29.5%,-62.1*,-1.8%
COc1ccc(N2CC(C(=O)N3CCCC(C)C3)CC2=O)cc1 (configuration not stated),2.8%,i,1.4%,18.4µM*,20.4,0.7%
Cc1ccc(-c2csc(NC(=O)CCNC(=O)c3ccccc3Cl)n2)cc1,?,?,nt,3.5%,-53.4*,0.5%
SMILES,MCF10A rerep,ATXN viability,ATXN2 expr inh,SW480 rerep,IL1B secr inh,PINK1 modulator
CC(C)(C)OC(=O)N1CCC(c2c(C(=O)N3CCN(c4ccccn4)CC3)cnn2-c2cccc(F)c2)CC1,nt,nt,nt,nt,nt,-0.4%
c1ccc2sc(Nc3nc4cc5c(cc4s3)OCO5)nc2c1,18.4µM*,i,139.8%,?,18.8,1.3%
Cc1nc2c(C)cccc2c2c1CCN2c1ccccc1F,?,i,?,-0.7%,-76.4*,9.6%
COc1ccc(/C=C/C(=O)c2ccc3c4c(cccc24)CC3)cc1,18.4µM*,i,?,?,-78.3*,-2.4%
Cc1ccc(CNc2ccc3c(c2)ncn3C)cc1,1.1%,i,52.6%,-3.5%,-3.7,nt
CCN(CC)c1ccc(/C=N/N2C(=O)c3ccccc3C2=O)cc1,0.4%,i,0.5%,1.0%,-21.5,-0.4%
O=C1NC(=S)NC1=Cc1ccc(O)cc1,-19.4%,i,5.2%,-20.0%,-1.5,-0.4%
O=C1c2c(Br)c(Br)c(Br)c(Br)c2C(=O)N1c1ccccn1,0.651µM*,i,?,-21.9%,?,-1.2%
Cc1ccc(NC(=O)CCC(=O)N2Cc3ccccc3Oc3ncccc32)cc1,nt,i,0.7%,nt,nt,-0.8%
Cc1ccc2c(c1)NC(=O)[C@@]1(C)[C@@H](c3ccccc3)[C@H]3COc4ccccc4[C@@H]3N1C2=O,-8.1%,i,0.3%,1.7%,?,-1.1%
COC(=O)[C@@H]1[C@@H]2C[C@H]3c4[nH]c5ccccc5c4CCN3C[C@@H]2CC[C@@H]1O,-1.4%,i,nt,0.2%,nt,nt
CCn1c(=O)n(CC)c2cc(N3CCCC3)c(NC(=O)c3cc(Cl)ccc3OC)cc21,?,?,4.0%,?,-63.6*,0.1%
Cc1ccc(CN2CCOc3ccc(CN4CCC(Oc5cccnc5)CC4)cc3C2)o1,nt,i,nt,nt,nt,-0.9%
Cc1nc(N2CCCC2)c2c(C(=O)Nc3ccc(C)c(Cl)c3)c(C)oc2n1,nt,nt,nt,nt,nt,17.7%
COc1cccc(/C=C/C(=O)c2ccc3c(c2)OCO3)c1OC,?,i,39.0%,?,-19.7,-3.7%

# Screening data from PubChem BioAssay.
